Laboratory results as given in PubChem BioAssay.

These molecules were tested against Epidermal growth factor receptor (Homo sapiens) (UniProt P00533) (assay: EGFR binders on small-molecule microarrays, primary screen, biochemical, small-molecule microarray, 635 nm fluorescence (AID 1104;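 note: score merges 667 nm emission intensity with spot signal to noise over triplicate slides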)). Conditions: EGFR binding, higher = more signal.
Chain of Epidermal growth factor receptor (Homo sapiens) (P00533 whole entry, looked up): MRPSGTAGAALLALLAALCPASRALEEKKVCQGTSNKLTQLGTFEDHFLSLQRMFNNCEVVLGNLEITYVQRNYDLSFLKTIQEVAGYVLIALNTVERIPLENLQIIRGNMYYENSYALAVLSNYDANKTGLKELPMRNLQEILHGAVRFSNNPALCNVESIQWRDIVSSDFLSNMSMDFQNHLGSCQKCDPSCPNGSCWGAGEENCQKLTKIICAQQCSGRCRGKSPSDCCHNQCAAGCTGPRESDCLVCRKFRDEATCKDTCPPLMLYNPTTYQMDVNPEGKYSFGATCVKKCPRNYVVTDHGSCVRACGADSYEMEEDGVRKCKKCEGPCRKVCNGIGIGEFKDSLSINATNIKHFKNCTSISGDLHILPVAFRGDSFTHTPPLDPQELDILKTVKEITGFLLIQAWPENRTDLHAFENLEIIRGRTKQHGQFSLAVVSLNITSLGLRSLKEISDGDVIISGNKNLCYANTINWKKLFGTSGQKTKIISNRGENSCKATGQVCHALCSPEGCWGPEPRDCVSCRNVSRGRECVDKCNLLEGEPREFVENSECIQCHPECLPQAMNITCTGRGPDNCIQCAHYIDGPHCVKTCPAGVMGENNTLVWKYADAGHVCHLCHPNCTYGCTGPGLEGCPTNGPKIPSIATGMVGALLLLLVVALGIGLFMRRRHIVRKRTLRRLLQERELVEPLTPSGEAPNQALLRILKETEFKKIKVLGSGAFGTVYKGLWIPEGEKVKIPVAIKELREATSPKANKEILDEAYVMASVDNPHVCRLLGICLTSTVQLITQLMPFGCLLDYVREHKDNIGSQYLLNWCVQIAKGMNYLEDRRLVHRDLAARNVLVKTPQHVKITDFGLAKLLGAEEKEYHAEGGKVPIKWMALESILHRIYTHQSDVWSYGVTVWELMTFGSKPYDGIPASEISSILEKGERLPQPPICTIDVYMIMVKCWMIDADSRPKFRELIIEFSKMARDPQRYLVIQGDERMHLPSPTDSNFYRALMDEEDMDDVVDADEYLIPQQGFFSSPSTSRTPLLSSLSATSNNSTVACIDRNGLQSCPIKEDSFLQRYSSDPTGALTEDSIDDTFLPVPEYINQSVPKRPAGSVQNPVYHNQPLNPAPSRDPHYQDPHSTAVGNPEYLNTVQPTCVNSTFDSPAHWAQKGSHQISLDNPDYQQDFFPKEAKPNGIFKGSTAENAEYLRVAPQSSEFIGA

Structure (SMILES) | composite z-score
C=CCC(OC(C)=O)[C@@H]1[C@@H](N(Cc2ccc(-c3ccccc3)cc2)C(=O)c2ccc(-c3ccccc3)cc2)c2cc(OCCCO)ccc2N1C(=O)c1ccc2ccccc2c1 (stereo not given in full) | -0.175
CCOC(=O)C[C@H]1[C@H](OC(=O)c2cc3ccccc3oc2=O)[C@@H](NC(=O)c2ccc3ccccc3n2)c2cc(OCCCO)ccc2N1C(=O)Cc1ccc(OC)cc1 | 0.442
Cc1ccc(S[C@]2(C(=O)NCC(F)(F)F)CC(=O)N(Cc3cc(C(F)(F)F)cc(C(F)(F)F)c3)[C@@H]2c2ccc(CO)cc2)cc1 | -0.814
COC(=O)[C@@]1(Cc2ccc(OC)cc2)[C@H]2c3cc(C(=O)N4CCCC4)n(CCc4c[nH]c5ccc(O)cc45)c3C[C@H]2CN1C(=O)c1ccccc1 | 0.309
NC(=O)[C@@]1(Cc2ccccc2)COC(c2ccc(OCCCO)cc2)=N1 | -0.377
COCCOC(=O)N1C(=O)[C@@]2(c3cc(C#CCCO)ccc31)[C@H](C(=O)Nc1nc3ccccc3s1)[C@H]1C(=O)O[C@H](c3ccccc3)[C@H](c3ccccc3)N1[C@@H]2c1ccc(O)cc1 | 0.989
COc1ccc([Si](C)(C)[C@@H]2[C@@H](CCO)O[C@]3(C(=O)N(Cc4ccccc4)c4ccc(N5CCOC5=O)cc43)[C@H]2C)cc1 | 0.254
C=C(/C(=C/C[C@H](OC(C)=O)c1ccc(CO)o1)c1cnc2ccccc2c1)C(C)C | 0.845
COC(=O)[C@@]1(Cc2ccccc2)[C@H]2c3cc(C(=O)N4CCCC4)n(CCc4ccccn4)c3C[C@H]2CN1C(=O)c1ccccc1 | 0.142
COCC(=C=CC[C@H](O)c1ccc(OCCO)cc1)CCO | -0.211
